Assay outcomes: PubChem BioAssay, The Scripps Research Institute Molecular Screening Center
SMARCA2 activ: SMARCA2 function activation, primary screen | MG213 cells, MMTV-luciferase reporter, dexamethasone, overnight | activation, % at 9.1 µM | hit rate 1% among 370,000 | AID 652017; in the data active = activation above about 7.8%;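 note: 0% = vehicle wells and 100% = reference activator wells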
hcDAF12 agonist: H. contortus DAF-12 activation, primary screen; HEK293 hcDAF-12 lit1-tk-luc reporter, luminescence; 0% DMSO, 100% Δ7-dafachronic acid; activation, % at 6.8 µM; hit rate 1.4% among 370,000; AID 652067;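 active = activation above the mean of all tested compounds plus 3 SD, cut at about 5.5% in these data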;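 note: 100% = response to 3 µM Δ7-dafachronic acid high control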
ssDAF-12 act: activates DAF-12 receptor from parasite S. stercoralis | HEK293 ssDAF-12/GRIP1 lit1-tk-luc reporter, luminescence; % of 3 µM dafachronic acid response | activation, % at 6.8 µM | hit rate 1% among 370,000 | AID 652126;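 active = activation above the mean over all tested compounds plus 3 SD, cut at about 0.9% in these data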;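 note: 0% = DMSO-only wells and 100% = 3 µM delta7-dafachronic acid wells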
hgDAF-12 ag: hgDAF-12 agonism, primary luciferase screen; hit rate 1.8% among 370,000; activation, % at 6.8 µM; AID 687014; HEK293 GAL4-hgDAF12 UAS-luciferase reporter, agonist luminescence; normalized to butyrate control;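 active = activation above a cutoff set at the mean of all screened compounds plus 3 SD, cut at about 10% in these data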;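 note: 0% = DMSO wells and 100% = sodium butyrate wells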
DAX1 inh-1: inhibitors of DAX1 repression of SF-1 activated StAR promoter | HEK293T StAR-luciferase reporter, SF-1/DAX-1 repression relief | inhibition, % at 6.8 µM | hit rate 1.1% among 370,000 | AID 652010;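 active = inhibition above the mean over all tested compounds plus 3 SD, cut at about 3.6% in these data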;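 note: 0% = DAX-1 cells with DMSO and 100% = cells lacking DAX-1 with DMSO; higher inhibition means more luminescence from relief of DAX-1 repression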
DAX1 inh-2: NR0B1 (DAX1) inhibition; P51843; HEK293 Gal4-DAX1 luciferase reporter, luminescence; inhibition, % at 6.75 µM; hit rate 0.99% among 340,000; AID 504766;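 active = inhibition above the mean over all tested compounds plus 3 SD, cut at about 4.2% in these data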;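 note: 0% = DAX1-transfected cells with DMSO and 100% = empty-vector control cells with DMSO; inhibition shows as a rise in luminescence from relieved DAX1 repression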
Target sequence (P51843 207-470 limits assumed): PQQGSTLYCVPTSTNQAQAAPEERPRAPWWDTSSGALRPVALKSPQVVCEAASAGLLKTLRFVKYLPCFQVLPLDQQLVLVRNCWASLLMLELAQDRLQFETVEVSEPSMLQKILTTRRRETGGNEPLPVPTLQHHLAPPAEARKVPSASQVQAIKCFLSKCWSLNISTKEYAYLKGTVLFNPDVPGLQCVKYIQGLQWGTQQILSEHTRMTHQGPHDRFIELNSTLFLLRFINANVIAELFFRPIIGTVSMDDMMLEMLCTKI
The depositor's hits bear a star; . = not tested or not shown. Compounds with a hit are over-represented: about 4.8% of the library has one in this group of screens.

SMILES | SMARCA2 activ | hcDAF12 agonist | ssDAF-12 act | hgDAF-12 ag | DAX1 inh-1 | DAX1 inh-2
C[C@H]1CCC[C@@]2(O[C@H](CCO)C[C@@H](O)[C@@H]2O)O1 | 0.9 | -1.2 | -0.8 | 2.0 | -0.2 | -0.3
CC1NC(=O)c2cc3ccccc3cc2-n2c1nc1ccc(F)cc1c2=O (stereo not given) | 7.2 | 6.2* | -0.1 | 2.5 | 0.2 | 0.8
CCc1ccc(/C(C)=N/NC(=O)c2c[nH]c3ccccc23)s1 | 2.2 | 6.5* | 1.1* | 3.9 | 0.5 | 0.1
CC(=O)Nc1ccc(S(=O)(=O)N2CCC(c3nc4ccc(C)cc4[nH]3)CC2)cc1 | -3.2 | -0.8 | -2.0 | 0.4 | -0.4 | 4.4*
Cc1cc(OCc2cc(C(=O)N(C)CCc3cnn(C)c3)no2)cc(C)c1Cl | 3.5 | 1.2 | -0.9 | 7.0 | 4.2* | 0.6
Cc1cc2ncn(CC(O)COC3CCCCC3)c2cc1C (stereo not given) | -0.2 | -2.0 | -1.0 | -2.8 | 0.3 | 0.4
FC(F)(F)c1nnc2ccc(NCc3cccnc3)nn12 | -2.1 | -1.9 | -1.4 | -2.6 | -0.4 | 7.9*
Cc1nnc(SCC(=O)N2CCN(C(=O)c3ccco3)CC2)n1C | -2.9 | 0.4 | -1.5 | 0.8 | -0.7 | 4.7*
O=C1N=C(N2CCCCC2)SC1=C1CCCC1 | -1.4 | 0.5 | -0.7 | 2.9 | 2.0 | 1.4
Nc1ccc(S(N)(=O)=O)cc1N | 5.3 | 3.9 | 0.7 | 12.6* | 2.7 | 7.3*
C=CCn1c(C(C)NC(=O)CCC)nc2ccccc21 (stereo not given) | 3.5 | 0.8 | -1.4 | 0.9 | -0.4 | 0.5
Cc1sc2ncnc(OCC(=O)N3CCN(C(=O)c4ccco4)CC3)c2c1C | 2.4 | -0.9 | -1.4 | 1.7 | -0.9 | 5.7*
COC(=O)[C@]12C[C@H](CC(=O)N3CCC(c4ccccc4)CC3)C(=O)N(CCC3=CCCCC3)C1=C[C@H](COCc1ccccc1)O[C@@H]2C | 1.3 | -0.1 | -1.2 | 3.1 | 0.4 | .
O=C(O)CCSc1nc(C(F)(F)F)cc(=O)n1-c1ccccc1 | -1.0 | -0.3 | -1.1 | -1.6 | 0.4 | 5.7*
NS(=O)(=O)c1cccc(NC(=O)c2cc(=O)c3ccccc3o2)c1 | 0.3 | 1.8 | -1.0 | 4.5 | 0.1 | 4.8*
O=C(C[n+]1cc(Br)cc2ccccc21)c1ccc(Br)cc1 | -2.3 | 4.6 | -0.9 | 0.7 | 0.2 | -0.9
O=C(N/N=C\c1cn[nH]c1-c1ccccc1)c1cccs1 | 3.4 | 1.6 | 0.0 | 12.5* | 2.1 | 3.6
Cc1cc2ncn(CCOc3ccccc3)c2cc1C | 5.5 | 0.9 | -1.1 | 8.1 | 0.4 | 1.7
O=C(NNC(=O)c1cnccn1)c1ccc(Cl)cc1 | -0.1 | 0.1 | -0.5 | -0.1 | -0.9 | 5.8*
Cc1[nH]n(C(N)=S)c(=O)c1N=Nc1ccc(S(=O)(=O)N2CCCCCC2)cc1 | 5.5 | 0.4 | -1.2 | -2.1 | -0.8 | -1.0
CCn1c(=N)c(S(=O)(=O)c2ccccc2)cc2c(=O)n3ccccc3nc21 | -2.3 | -1.3 | -2.0 | -2.2 | -0.2 | -0.6
CCCC(=O)N(Cc1cc(=O)[nH]c2ccccc12)c1ccc(C)cc1 | -1.0 | 3.0 | -0.2 | 0.3 | -1.0 | -0.5
O=C1c2ccccc2C(=O)N1CCOc1cccc(Br)c1 | 6.0 | 1.6 | 0.3 | 10.4 | 4.4* | 1.1
c1ccc(-c2cn3c(n2)SCC3)cc1 | 7.8* | 0.7 | -1.4 | 4.0 | 0.4 | 2.0
COCc1c(C(=O)Nc2ccc(Cl)cc2F)oc2ccccc12 | 1.6 | 4.8 | -1.2 | 3.2 | 0.2 | 3.7
Cc1ccc(N/C=C/c2onc(C)c2[N+](=O)[O-])cc1 | 3.1 | 4.2 | -1.0 | 10.0 | 2.4 | 5.6*
c1ccc(-c2ccccc2-c2nc(-c3ccncc3)no2)cc1 | -0.1 | -1.1 | -1.6 | -0.7 | -0.3 | 0.1
c1ccc(C(Cc2nc(-c3cccnc3)no2)c2ccccc2)cc1 | 1.1 | -2.8 | -1.7 | -2.9 | -1.0 | 0.1
CSCCC(NS(=O)(=O)c1ccc(Cl)cc1)C(=O)OCC(=O)N(C(C)C)C(C)C (stereo not given) | -2.3 | -1.1 | -1.4 | 0.6 | -0.5 | 0.0
